From PubChem BioAssay AID1159580 (chemical genetic matrix, 2015)
Out of some 5,500 compounds screened, about 2,000 (36%) were called active. Roughly 18% stayed inconclusive and do not appear here. This is one part of the list. Values without a mark were called inactive. Cut-off read from the data, not from the text of the source: active = normalized growth mostly below about 0.91 (no sharp cut-off); inconclusive = no clear call, values can overlap the other calls; inactive = mostly above about 0.92.

Assay: chemical genetic growth profiling, strain panel (AID 1159580);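 note: tested at 20 µM; growth read once vehicle control cultures reached saturation at 30 °C; 1 = growth at the plate median or of vehicle wells; lower values mean less growth of the strain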
Conditions: S. cerevisiae deletion strains, growth OD

COC(=O)[C@]1(C)CCC[C@]2(C)c3ccc(C(C)C)cc3C(=O)CC12 (stereo partly drawn)
normalized growth (locus YAL013W, strain DEP1, stronger effect = lower value): 0.981
normalized growth (locus YAL021C, strain ccr4, stronger effect = lower value): 0.992
normalized growth (locus YAL026C, strain drs2, stronger effect = lower value): 0.952
normalized growth (locus YAL030W, strain snc1, stronger effect = lower value): 0.974
normalized growth (locus YBL061C, strain skt5, stronger effect = lower value): 0.972
normalized growth (locus YBR009C, strain hhf1, stronger effect = lower value): 0.961
normalized growth (locus YBR021W, strain FUR4, stronger effect = lower value): 1.1
normalized growth (locus YBR023C, strain chs3, stronger effect = lower value): 0.973
normalized growth (locus YBR171W, strain sec66, stronger effect = lower value): 0.869 (active)
normalized growth (locus YBR229C, strain ROT2, stronger effect = lower value): 0.986
normalized growth (locus YBR231C, strain swc5, stronger effect = lower value): 0.968
normalized growth (locus YBR279W, strain paf1, stronger effect = lower value): 0.971
normalized growth (locus YCL011C, strain gbp2, stronger effect = lower value): 0.961
normalized growth (locus YCL016C, strain dcc1, stronger effect = lower value): 0.979
normalized growth (locus YCL029C, strain bik1, stronger effect = lower value): 1.01
normalized growth (locus YCL061C, strain MRC1, stronger effect = lower value): 0.968
normalized growth (locus YCL069W, strain vba3, stronger effect = lower value): 0.956
normalized growth (locus YCR088W, strain abp1, stronger effect = lower value): 0.96
normalized growth (locus YDL005C, strain med2, stronger effect = lower value): 0.945
normalized growth (locus YDL035C, strain GPR1, stronger effect = lower value): 0.999
normalized growth (locus YDL040C, strain nat1, stronger effect = lower value): 0.96
normalized growth (locus YDL074C, strain BRE1, stronger effect = lower value): 0.863
normalized growth (locus YDL101C, strain DUN1, stronger effect = lower value): 0.969
normalized growth (locus YDL134C, strain PPH21, stronger effect = lower value): 0.974
normalized growth (locus YDL185W, strain tfp1, stronger effect = lower value): 1
normalized growth (locus YDL192W, strain arf1, stronger effect = lower value): 1.01
normalized growth (locus YDR001C, strain nth1, stronger effect = lower value): 0.957
normalized growth (locus YDR069C, strain doa4, stronger effect = lower value): 0.974
normalized growth (locus YDR101C, strain arx1, stronger effect = lower value): 1.01
normalized growth (locus YDR137W, strain rgp1, stronger effect = lower value): 0.866
normalized growth (locus YDR150W, strain NUM1, stronger effect = lower value): 0.975
normalized growth (locus YDR159W, strain sac3, stronger effect = lower value): 0.95
normalized growth (locus YDR162C, strain NBP2, stronger effect = lower value): 0.866
normalized growth (locus YDR195W, strain ref2): 0.97
normalized growth (locus YDR297W, strain sur2, stronger effect = lower value): 0.967
normalized growth (locus YDR318W, strain mcm21, stronger effect = lower value): 1.02
normalized growth (locus YDR334W, strain swr1, stronger effect = lower value): 0.948
normalized growth (locus YDR335W, strain msn5, stronger effect = lower value): 0.978
normalized growth (locus YDR388W, stronger effect = lower value): 1
normalized growth (locus YDR392W, strain spt3, stronger effect = lower value): 0.732 (active)
normalized growth (locus YDR502C, strain sam2, stronger effect = lower value): 0.985
normalized growth (locus YEL003W, strain gim4, stronger effect = lower value): 0.977
normalized growth (locus YEL037C, strain rad23, stronger effect = lower value): 0.95
normalized growth (locus YEL061C, strain CIN8 (second series), stronger effect = lower value): 0.948
normalized growth (locus YEL061C, strain CIN8, stronger effect = lower value): 0.997
normalized growth (locus YER015W, strain faa2, stronger effect = lower value): 0.974
normalized growth (locus YER016W, strain bim1, stronger effect = lower value): 0.958
normalized growth (locus YER110C, stronger effect = lower value): 1.02
normalized growth (locus YER111C, strain swi4, stronger effect = lower value): 0.956
normalized growth (locus YER155C, strain BEM2 (second series), stronger effect = lower value): 0.956
normalized growth (locus YER155C, strain BEM2, stronger effect = lower value): 0.995
normalized growth (locus YER167W, strain BCK2, stronger effect = lower value): 0.997
normalized growth (locus YFR010W, strain ubp6, stronger effect = lower value): 0.977
normalized growth (locus YGL078C, strain dbp3, stronger effect = lower value): 0.988
normalized growth (locus YGL086W, strain mad1, stronger effect = lower value): 1.01
normalized growth (locus YGL167C, strain pmr1, stronger effect = lower value): 0.928
normalized growth (locus YGL173C, strain kem1, stronger effect = lower value): 0.97
normalized growth (locus YGL227W, strain vid30, stronger effect = lower value): 0.972
normalized growth (locus YGL240W, strain doc1, stronger effect = lower value): 0.973
normalized growth (locus YGL248W, strain PDE1, stronger effect = lower value): 0.971
normalized growth (locus YGL253W, strain hxk2, stronger effect = lower value): 0.978
normalized growth (locus YGR078C, strain PAC10, stronger effect = lower value): 0.957
normalized growth (locus YGR135W, strain pre9, stronger effect = lower value): 0.954
normalized growth (locus YGR229C, strain SMI1, stronger effect = lower value): 0.861
normalized growth (locus YGR252W, strain gcn5, stronger effect = lower value): 1.1
normalized growth (locus YHR013C, strain ard1, stronger effect = lower value): 0.959
normalized growth (locus YHR027C, strain rpn1, stronger effect = lower value): 0.971
normalized growth (locus YHR030C, strain SLT2, stronger effect = lower value): 1
normalized growth (locus YHR079C, strain IRE1 (second series), stronger effect = lower value): 0.999
normalized growth (locus YHR094C, strain hxt1, stronger effect = lower value): 0.995
normalized growth (locus YHR129C, strain ARP1, stronger effect = lower value): 0.994
normalized growth (locus YHR142W, strain chs7, stronger effect = lower value): 0.98
normalized growth (locus YHR200W, strain rpn10, stronger effect = lower value): 0.993
normalized growth (locus YIL066C, strain RNR3, stronger effect = lower value): 0.974
normalized growth (locus YIL073C, strain SPO22, stronger effect = lower value): 1.01
normalized growth (locus YIL125W, strain kgd1, stronger effect = lower value): 0.996
normalized growth (locus YIR030C, strain dcg1, stronger effect = lower value): 0.993
normalized growth (locus YJL092W, strain hpr5, stronger effect = lower value): 0.946
normalized growth (locus YJL095W, strain BCK1 (second series), stronger effect = lower value): 0.972
normalized growth (locus YJL095W, strain BCK1, stronger effect = lower value): 0.889
normalized growth (locus YJL115W, strain asf1, stronger effect = lower value): 0.962
normalized growth (locus YJL129C, strain trk1, stronger effect = lower value): 0.899
normalized growth (locus YJL134W, strain LCB3, stronger effect = lower value): 0.989
normalized growth (locus YJL154C, strain vps35, stronger effect = lower value): 0.967
normalized growth (locus YJL164C, strain tpk1, stronger effect = lower value): 0.957
normalized growth (locus YJL166W, strain qcr8, stronger effect = lower value): 0.968
normalized growth (locus YJL168C, strain set2, stronger effect = lower value): 0.998
normalized growth (locus YJL187C, strain SWE1 (second series), stronger effect = lower value): 0.98
